Experimental data reported in PubChem BioAssay (NCI).
This is part of a sample that, as a whole, favours compounds with a hit. Of some 79,000 tested, about 15% had one in any assay. Cut-off read from the data, not from the text of the source: active = growth inhibition above about 70%; inactive = the rest.

Columns and labels:
[1] = NCI Yeast Anticancer Drug Screen. Data for the rad50 strain (AID 155);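 note: 0% = growth of vehicle-only cultures of the same strain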; conditions: S. cerevisiae rad50 strain growth inhibition; at 50.0 µM; hits give high values
In short: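 Yeast carrying a defined DNA repair defect were exposed to test compounds, and growth was compared with vehicle-treated controls to give percent inhibition.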

[2] = NCI Yeast Anticancer Drug Screen. Data for the mec2-1 strain (AID 157); conditions: S. cerevisiae mec2-1 strain, at 50.0 µM, hits give high values
In short: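 Each compound was tested on mec2-1 yeast, a strain altered in DNA damage repair or cell cycle control. Growth inhibition is reported relative to vehicle.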

[3] = NCI Yeast Anticancer Drug Screen. Data for the sgs1 mgt1 strain (AID 161);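 note: 0% = growth of cultures given vehicle only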; conditions: S. cerevisiae sgs1 mgt1 strain, at 50.0 µM, hits give high values
In short: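 Genetically altered yeast, compound exposure, growth inhibition relative to vehicle.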

[4] = NCI Yeast Anticancer Drug Screen. Data for the cln2 rad14 strain (AID 165);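 note: 0% = growth equal to vehicle treated cultures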; conditions: S. cerevisiae cln2 rad14 strain, at 50.0 µM, hits give high values
In short: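 Test compounds were added to cln2 rad14 yeast cultures; inhibition of growth was then determined by comparison with vehicle treatment.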

[5] = NCI Yeast Anticancer Drug Screen. Data for the bub3 strain (AID 167); conditions: S. cerevisiae bub3 mutant strain, at 50.0 µM, hits give high values
In short: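 Compounds were applied to a genetically altered yeast strain carrying a cell-cycle control defect. Growth inhibition was scored against vehicle-treated controls.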

[6] = NCI Yeast Anticancer Drug Screen. Data for the mlh1 rad18 strain (AID 175); conditions: S. cerevisiae mlh1 rad18 strain growth inhibition; at 50.0 µM; hits give high values
In short: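 Inhibition values reflect reduced growth of mutant yeast versus vehicle-treated controls following compound exposure; the mutations affect DNA damage repair.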

Measured: growth inhibition

CCCCCCCCCCCCCCCCCC#N
inactive: [1] 36.7% | [2] 20.6% | [3] -2.9% | [4] -52.1% | [5] 5.5% | [6] 39.9%

Fc1ccc(NC(=S)Nc2ccccn2)cc1
inactive: [1] 4.05% | [2] -6.4% | [3] -4.25% | [4] -59.5% | [5] 6.05% | [6] 19.9%

FC(F)(F)C(c1ccc(Cl)cc1)c1ccc(Cl)cc1
inactive: [1] 42.6% | [2] 28.8% | [3] 40.6% | [4] 34.5% | [5] 5.95% | [6] 30.6%

O=C(c1ccccc1)N1OCCCc2ccccc21
inactive: [1] 17.5% | [2] 7.9% | [3] 19.2% | [4] 2.7% | [5] 13.3% | [6] 20.4%

O=S(c1ccc(O)cc1)c1ccc(O)cc1
inactive: [1] -24.2% | [2] -4.95% | [3] 0.55% | [4] 1.35% | [5] -1.1% | [6] -2.35%

CC(=O)Nc1ccc(N=Nc2c(C)nn(C(=N)N)c2C)cc1
inactive: [1] -5.45% | [2] -8.55% | [3] 0.45% | [4] 0.6% | [5] -4.2% | [6] 9%

COC(=O)CNC(=O)C(Cc1ccc(OCc2ccccc2)cc1)NC(=O)OC(C)(C)C (stereo not given)
inactive: [1] 6.65% | [2] 11% | [3] 23.1% | [4] 2.25% | [5] -10.6% | [6] 26.6%

Oc1ccc(NCc2ccccc2)cc1
inactive: [1] 32.9% | [2] 8.45% | [3] 16.9% | [4] -3.15% | [5] 21.6% | [6] 16.9%

O=C1c2ccccc2C(=O)c2cc(N=Nc3c(O)ccc4ccccc34)ccc21
inactive: [1] 2.05% | [2] 35.9% | [3] -6% | [4] 4.25% | [5] 2.7% | [6] 2.1%

Cc1nc([N+](=O)[O-])cn1CC(=N)N
inactive: [1] -23% | [2] -28.8% | [3] -16.1% | [4] -5.15% | [5] -25.6% | [6] -38.7%

CCOC(=O)c1cc2c(nc1N)C(=O)CCC2
inactive: [1] -0.1% | [2] 6.25% | [3] 34.2% | [4] 16.9% | [5] 30.9% | [6] -30.9%

CC(/C=C/C(=O)c1ccccc1)=C\C=N\N(C)c1ccccc1
inactive: [1] 17.2% | [2] 2.8% | [3] -1.05% | [4] -40.8% | [5] 4.95% | [6] 1.5%

CC(=O)C(=CC=C(c1ccc(N(C)C)cc1)c1ccc(N(C)C)cc1)C(C)=O
inactive: [1] -45.3% | [2] -8.55% | [3] 9.5% | [4] -14.8% | [5] 12.7% | [6] -13.6%

CCCCN=C(NC#N)NCCCC
inactive: [1] -27.6% | [2] 7.9% | [3] -31.2% | [4] -0.1% | [5] -25.4% | [6] -13.8%

CC1(C)C(=NN=C(N)N)C(C)(C)C1=NN=C(N)N
inactive: [1] -3.35% | [2] -6.95% | [3] -15.8% | [4] 29.3% | [5] -18.5% | [6] 14.7%

O=C1c2cc([N+](=O)[O-])ccc2-c2c(S)cccc21
inactive: [1] 2.25% | [2] 5.25% | [3] -10.2% | [4] -4.7% | [5] 25.8% | [6] -16.3%

c1ccc(-c2nc3cc4ccccc4cc3nc2-c2ccccc2)cc1
inactive: [1] -17.4% | [2] -12.6% | [3] -4.9% | [4] -35.6% | [5] -25.9% | [6] -18.6%

O=C1OCCC1=P(c1ccccc1)(c1ccccc1)c1ccccc1
inactive: [1] -5.6% | [2] -30.9% | [3] 6.9% | [4] 9.45% | [5] -7.4% | [6] -4.85%

Cc1cc(C)c(S(=O)(=O)ONC(=O)OC(C)(C)C)c(C)c1
inactive: [1] 11.8% | [2] -3.9% | [3] -4% | [4] 4.9% | [5] 11.2% | [6] -8.1%

CNC(=S)N(C)c1ccccc1
inactive: [1] 0.6% | [2] -9.85% | [3] -15.9% | [4] -57.4% | [5] 8.05% | [6] -23.3%

CC(=O)Nc1nc(Cl)c2ncn(C3CCCO3)c2n1 (stereo not given)
inactive: [1] -13% | [2] -4% | [3] -9.35% | [4] -33.5% | [5] 0.6% | [6] 2.25%

Nc1nc(-c2ccc(S(=O)(=O)O)cc2)cc(=O)[nH]1
inactive: [1] -9.6% | [2] -4.5% | [3] -10.7% | [4] 17.2% | [5] -27.4% | [6] 16.5%

Cc1cccc2c1Oc1ccccc1C2N1C(=O)/C(=C/c2ccc(Cl)c(Cl)c2)SC1=S (stereo not given)
inactive: [1] -3.8% | [2] -10.2% | [3] 6.75% | [4] 33.8% | [5] -17.8% | [6] 0.4%

COC(=O)C(CCc1ccc([N+](=O)[O-])cc1)(CCc1ccc([N+](=O)[O-])cc1)C(C)=O
inactive: [1] 5.9% | [2] -10% | [3] 4.55% | [4] -19.9% | [5] 19.7% | [6] 28.6%

CC(=O)N(C)c1ccc(O)cc1
inactive: [1] 14.6% | [2] -16.1% | [3] -16.1% | [4] -18.6% | [5] -8.9% | [6] 9.2%

O=C(O)CCCC(=O)c1ccccc1
inactive: [1] 5% | [2] -8.65% | [3] 4.85% | [4] -9.05% | [5] -5.9% | [6] 20.1%

N#Cc1c(-c2ccccc2)c(C#N)c(=S)n(C2OCC(O)C(O)C2O)c1N (stereo not given)
inactive: [1] -23.6% | [2] -2.2% | [3] -10% | [4] -38.5% | [5] 3.05% | [6] -15.1%

O=C1c2ccccc2C(=O)c2cc(C[n+]3ccccc3C3OCCO3)ccc21
inactive: [1] 19% | [2] 7.2% | [3] 42.2% | [4] 15.8% | [5] -0.8% | [6] 2.55%

O=[N+]([O-])C(C(Cl)=C(Cl)Cl)=C(N1CCCCC1)N1CCCCC1
inactive: [1] -48.2% | [2] -19.5% | [3] -13.1% | [4] -22.1% | [5] -19.4% | [6] -13.9%

Cc1ccc(Nc2nc(C)c(C(=O)CC(=O)C(=O)Nc3c(C)cccc3C(C)(C)C)s2)cc1
inactive: [1] 14.2% | [2] -17.6% | [3] -0.4% | [4] -19.2% | [5] -1.05% | [6] 2.85%

COc1cc2c(cc1Oc1c(O)c(OC)cc3c1C(C)N(C)CC3)C(C)N(C)CC2 (stereo not given)
inactive: [1] 37.5% | [2] -8.1% | [3] 2.4% | [4] 0.8% | [5] 2.5% | [6] 14.9%

Nc1nc(NCc2ccccc2)cc(=O)[nH]1
inactive: [1] 3.35% | [2] -20.8% | [3] -5.25% | [4] -0.4% | [5] -20.8% | [6] -2.75%

Nc1ncnc2c1ncn2C1C=CC(COS(N)(=O)=O)C1 (stereo not given)
inactive: [1] 13.2% | [2] 21.9% | [3] 0.7% | [4] 10.8% | [5] 13.9% | [6] 29.4%

CCOC(=O)c1cc(C)nc2c(Cl)cc(Cl)cc12
inactive: [1] 13% | [2] 10.8% | [3] -34.4% | [4] -2.9% | [5] 10.4% | [6] 7.95%

O=[S@@]1Nc2cc3ccccc3cc2S1
inactive: [1] 23.2% | [2] -3.35% | [3] 17.6% | [4] 17.1% | [5] -14.9% | [6] 39.2%

O=C(O)c1ccn(-c2cccc(-n3ccc(C(=O)O)n3)n2)n1
inactive: [1] -1.05% | [2] -17.1% | [3] 2.25% | [4] -47.7% | [5] -15.4% | [6] -7.1%

O=S(=O)(O)c1cc(O)ccc1O.O=S(=O)(O)c1cc(O)ccc1O.[NH-]C1CCCCC1[NH-].[Pt+2]
inactive: [1] 17.6% | [2] -4.85% | [3] -5.2% | [4] 4.8% | [5] -0.85% | [6] -3.25%

O=Cc1ccccc1COC(=O)c1cc(C(=O)OCc2ccccc2C=O)c(C(=O)OCc2ccccc2C=O)cc1C(=O)OCc1ccccc1C=O
inactive: [1] 13.9% | [2] 7.15% | [3] -14.2% | [4] -2.8% | [5] -4.9% | [6] 5.25%

CCN(CC)CCOC(=O)OCCN(CC)CC
inactive: [1] -13.5% | [2] -12.1% | [3] -7.3% | [4] 4.45% | [5] 17.9% | [6] -38.8%

O=c1c2c(sc3ccccc13)NCN(CCc1ccccc1)C2
inactive: [1] -10.7% | [2] -4.15% | [3] 20.9% | [4] 3.2% | [5] 19.1% | [6] 12.2%
